{"source": "PubChem BioAssay (NCATS)", "note": "“And” between values parts separate entries of the source, which are not always exact repeats. Equal entries are not always repeated. The source made the active and inactive calls. Calls follow the shape of the dose curve; as a rule, active = well fitted activation curve with a large enough effect; inconclusive = small, poorly fitted or top-dose-only effect; inactive = flat fitted curve, though single readings scatter."}
{"target": "Peroxisome proliferator-activated receptor alpha (Homo sapiens) (UniProt Q07869)", "sequence (Q07869 whole entry, looked up)": "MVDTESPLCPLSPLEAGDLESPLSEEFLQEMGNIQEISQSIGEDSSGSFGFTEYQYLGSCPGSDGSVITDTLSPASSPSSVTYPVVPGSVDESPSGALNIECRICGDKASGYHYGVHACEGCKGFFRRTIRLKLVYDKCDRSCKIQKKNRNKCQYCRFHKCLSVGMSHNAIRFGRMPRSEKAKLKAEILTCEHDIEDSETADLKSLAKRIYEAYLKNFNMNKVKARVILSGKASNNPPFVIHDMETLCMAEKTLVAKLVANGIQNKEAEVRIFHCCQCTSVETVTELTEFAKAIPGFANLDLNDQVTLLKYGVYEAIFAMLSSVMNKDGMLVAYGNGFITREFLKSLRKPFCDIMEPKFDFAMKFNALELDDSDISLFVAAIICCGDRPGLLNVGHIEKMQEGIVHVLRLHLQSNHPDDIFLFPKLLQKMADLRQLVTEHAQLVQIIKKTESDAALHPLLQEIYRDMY", "experiment": "qHTS assay for small molecule agonists of the peroxisome proliferator-activated receptor alpha (PPARalpha) signaling pathway (AID 651778); also: % of control where 0% means no effect", "conditions": "PathHunter PPARalpha complementation, chemiluminescence, 6 h; active compounds read high", "method_in_brief": "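Chemiluminescence from complemented enzyme reported PPARalpha activation in cells after 6 hr of compound treatment at 37 C. The detection reagent was incubated for 60 min at room temperature, and compounds were scored as agonists.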"}
{"compound": "NC(=O)N/N=C/c1ccc([N+](=O)[O-])o1", "max response": "0.128% (inactive) and 1.29% (inactive)"}
{"compound": "CCCCC(CC)COC(=O)c1ccccc1O", "note": "(stereo not given)", "max response": "0.691% (inactive)"}
{"compound": "CC12CCC(CC1)C(C)(C)O2", "max response": "-0.195% (inactive)"}
{"compound": "Cc1cccc(Nc2cc(Cl)nc(SCC(=O)O)n2)c1C", "max response": "-1.35% (inactive)"}
{"compound": "CC(O)CN(CCN(CC(C)O)CC(C)O)CC(C)O", "note": "(stereo not given)", "max response": "-1.89% (inactive)"}
{"compound": "O=C1NS(=O)(=O)c2ccccc21", "max response": "0.552% (inactive)"}
{"compound": "O=C1c2c(O)cccc2Cc2cccc(O)c21", "max response": "-2.77% (inactive)"}
{"compound": "CCOC(=O)c1ccc(O)cc1", "max response": "-1.04% (inactive)"}
{"compound": "CC1=C(/C=C/C(C)=C/C=C/C(C)=C/C(=O)O)C(C)(C)CCC1", "max response": "-0.0468% (inactive) and 3.03% (inactive)"}
{"compound": "CC(O)COc1ccccc1", "note": "(stereo not given)", "max response": "-0.783% (inactive)"}
{"compound": "Cc1c(O)cccc1C(=O)N[C@@H](CSc1ccccc1)[C@H](O)CN1C[C@H]2CCCC[C@H]2C[C@H]1C(=O)NC(C)(C)C", "max response": "-6.84% (inactive)"}
{"compound": "CC1(C)[C@@H]2CC[C@@]1(C)C(=O)C2", "max response": "1.14% (inactive)"}
{"compound": "CN(C)CCOC(C)(c1ccccc1)c1ccccn1", "note": "(stereo not given)", "max response": "-0.887% (inactive)"}
{"compound": "CN(C)CCC=C1c2ccccc2CCc2ccccc21", "max response": "-4.24% (inactive) and -3.42% (inactive)"}
{"compound": "C[C@]12C[C@H](O)[C@H]3[C@@H](CCC4=CC(=O)CC[C@@]43C)[C@@H]1CC[C@@H]2C(=O)CO", "max response": "-1.77% (inactive) and -2.82% (inactive)"}
{"compound": "Cc1cc(CC(=O)O)n(C)c1C(=O)c1ccc(Cl)cc1", "max response": "-2.08% (inactive)"}
{"compound": "NCCNCCNCCNCCN", "max response": "-1.59% (inactive) and -2.29% (inactive)"}
{"compound": "Cc1cc2nc3c(=O)[nH]c(=O)nc-3n(C[C@H](O)[C@H](O)[C@H](O)CO)c2cc1C", "max response": "3.79% (inactive)"}
{"compound": "Nc1ccc(S(=O)(=O)Nc2nccs2)cc1", "max response": "-1.3% (inactive)"}
{"compound": "C[C@]12CC[C@@H]3c4ccc(O)cc4CC[C@H]3[C@@H]1CCC2=O", "max response": "-1.03% (inactive)"}
{"compound": "COC(=O)C1=C(C)NC(C)=C(C(=O)OC)C1c1ccccc1[N+](=O)[O-]", "max response": "-2.24% (inactive)"}
{"compound": "NCCNCCNCCN", "max response": "-1.93% (inactive)"}
{"compound": "CN(C)CCCN1c2ccccc2Sc2ccc(Cl)cc21", "max response": "-0.127% (inactive)"}
{"compound": "NC(=O)c1ncn([C@@H]2O[C@H](CO)[C@@H](O)[C@H]2O)n1", "max response": "-11% (inactive)"}
{"compound": "CNC(=O)Oc1ccc2c(c1)[C@]1(C)CCN(C)[C@@H]1N2C", "max response": "-3.11% (inactive)"}
{"compound": "CCCc1c(OCCCCc2nn[nH]n2)ccc(C(C)=O)c1O", "max response": "11.9% (inactive)"}
{"compound": "[Cl][In]([Cl])[Cl]", "max response": "-1.33% (inactive)"}
{"compound": "COc1ccccc1O", "max response": "-1.16% (inactive) and 0.39% (inactive) and -4.81% (inactive)"}
{"compound": "Oc1cccc(O)c1", "max response": "-10.6% (inactive)"}
{"compound": "CC(CN1c2ccccc2Sc2ccccc21)N(C)C", "note": "(stereo not given)", "max response": "-2.77% (inactive)"}
{"compound": "O=S(=O)(O)NC1CCCCC1", "max response": "-1.02% (inactive)"}
{"compound": "CCCCOC(=O)c1ccc(O)cc1", "max response": "-8.78% (inactive) and 4.43% (inactive)"}
{"compound": "COc1ccc(Cl)cc1C(=O)NCCc1ccc(S(=O)(=O)NC(=O)NC2CCCCC2)cc1", "max response": "0.201% (inactive)"}
{"compound": "CCCCCCCCCCCCOS(=O)(=O)O", "max response": "11.8% (inactive) and 23.9% (inactive) and 3.99% (inactive)"}
{"compound": "O=C1O[C@H]([C@@H](O)CO)C(O)=C1O", "max response": "-1.42% (inactive) and -0.305% (inactive)"}
